Laboratory results: PubChem BioAssay (NCI)
About 79,000 compounds went through this panel and 15% of them were active in at least one assay; those are over-represented in the sample as a whole. A number with no mark means an inactive call. Calls of active or inactive are those of the source. Rule as the data show it: active = growth inhibition above about 70%; inactive = the rest.

Test: NCI Yeast Anticancer Drug Screen. Data for the mec2-1 strain (AID 157)
Settings: S. cerevisiae mec2-1 strain, at 50.0 µM, stronger effect = higher value
How it was run: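 Compounds were applied to mec2-1 yeast cells. Their growth was then compared with that of vehicle-treated cultures to give growth inhibition.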

In order of rising growth inhibition:
1. NCCCn1[nH]c(=O)c2ncccc2c1=O  -28.8%
2. Cc1ccccc1C(=O)NNC(=O)c1cccc2ccccc12  -24.9%
3. CCOC(=O)c1n[nH]c(C)c1C/C(=N/O)c1ccccc1  -24.4%
4. COc1ccc(/C=C2/SC(=Nc3ccccc3)N(NC(=O)Cc3ccccc3)C2=O)c(OC)c1  -19.3%
5. NC(=O)CS  -17.2%
6. COc1ccc(-n2c(=O)c(N=Nc3ccccc3)c(O)n(-c3ccccc3OC)c2=S)cc1  -13.6%
7. CC(=Nc1ccc(Cl)c(Cl)c1)c1ccncc1  -10.1%
8. C/C(N=NC(=S)N1CCCC1)=C1\C=CC=CN1O  -8.35%
9. COc1ccc2c(c1)CCC1C(=O)NN=C21 (centres undefined)  -4.1%
10. O=C1C(Cl)=C(N(C(=O)c2ccccc2)C(=O)c2ccccc2)C(=O)c2ccccc21  -3.7%
11. Brc1ccc2oc3ccccc3c2c1  -2.45%
12. O=NN(CCCl)C(=O)NC1CCC(C(=O)O)CC1 (centres undefined)  -2.05%
13. O=C([O-])c1ccc2c(c1)-c1nc-2nc2[n-]c(nc3nc(nc4[n-]c(n1)c1ccc(C(=O)[O-])cc41)-c1cc(C(=O)[O-])ccc1-3)c1ccc(C(=O)[O-])cc21.[Fe+2]  -0.5%
14. CCC(c1ccc(Cl)cc1)N(CC)c1ccccn1 (centres undefined)  -0.4%
15. CC(=O)N1OCCc2ccccc21  -0.15%
16. C(#CC(Sc1ccccc1)=C(Sc1ccccc1)Sc1ccccc1)Sc1ccccc1  2.15%
17. Cc1cc(-n2cnc3c(Cl)ncnc32)ccc1N  5.3%
18. CCOC(=O)CCNc1nc(N)nc(C)c1NC=O  5.55%
19. COc1cc2c(cc1OC)C(c1ccccc1)OCC2 (centres undefined)  9.65%
20. CCC(=O)C12CCCC1=NC(=N)N=C2C1=NC(=N)N=C2CCCC21C(=O)CC (centres undefined)  12.4%
21. CN1CCN(C2CCCc3ccccc3C2O)CC1 (centres undefined)  13.6%
22. COc1ccc([N+](=O)[O-])c2c(C)cc(=O)[nH]c12  19.4%
23. CCCC1OC(c2ccccc2)OCC1CC (centres undefined)  20.2%
24. O=C(Nc1cccc2ccccc12)c1ccc(Cl)c(Cl)c1  53.4%

Test: NCI Yeast Anticancer Drug Screen. Data for the sgs1 mgt1 strain (AID 161);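 also: 0% = growth of cultures given vehicle only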
Settings: S. cerevisiae sgs1 mgt1 strain, at 50.0 µM, stronger effect = higher value
How it was run: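 Yeast cells carrying a defined DNA-repair defect were exposed to test compounds. Growth inhibition was measured relative to vehicle-treated controls.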

In order of rising growth inhibition:
1. CC(=Nc1ccc(Cl)c(Cl)c1)c1ccncc1  -58%
2. Cc1cc(NS(=O)(=O)c2ccc(NC(=O)c3cccn4c(=O)c5ccccc5nc34)cc2)no1  -44%
3. C(#CC(Sc1ccccc1)=C(Sc1ccccc1)Sc1ccccc1)Sc1ccccc1  -21.9%
4. NC(=O)CS  -21.8%
5. CCOC(=O)CCNc1nc(N)nc(C)c1NC=O  -16.5%
6. CN1CCN(C2CCCc3ccccc3C2O)CC1 (centres undefined)  -15.7%
7. [O]=[W](=[O])([OH])[OH]  -15.4%
8. O=C1c2ccccc2NC(c2cc(Cl)cc(Cl)c2O)N1CCc1ccccn1 (centres undefined)  -14.4%
9. CCC(=O)C12CCCC1=NC(=N)N=C2C1=NC(=N)N=C2CCCC21C(=O)CC (centres undefined)  -14.2%
10. O=C([O-])c1ccc2c(c1)-c1nc-2nc2[n-]c(nc3nc(nc4[n-]c(n1)c1ccc(C(=O)[O-])cc41)-c1cc(C(=O)[O-])ccc1-3)c1ccc(C(=O)[O-])cc21.[Fe+2]  -13.6%
11. CCCC1OC(c2ccccc2)OCC1CC (centres undefined)  -12.7%
12. NCCCn1[nH]c(=O)c2ncccc2c1=O  -11.7%
13. CCN(CC)CCN(C(=Nc1ccccc1)N1CCCCC1)c1ccccc1  -11.5%
14. CCOC(=O)c1n[nH]c(C)c1C/C(=N/O)c1ccccc1  -8.25%
15. c1ccc(C(c2ccccc2)c2cc(-c3cc(C(c4ccccc4)c4ccccc4)[nH]n3)n[nH]2)cc1  -7.55%
16. CC(=O)N1OCCc2ccccc21  -6.65%
17. O=NN(CCCl)C(=O)NC1CCC(C(=O)O)CC1 (centres undefined)  -6.65%
18. COc1ccc2c(c1)CCC1C(=O)NN=C21 (centres undefined)  -5.6%
19. Cn1c(N)c(-n2[nH]c(=O)n(-c3ccccc3)c2=O)c(=O)n(C)c1=O  -3.25%
20. CN(C)/C=C(/N=C(C#N)C#N)C1OCCO1  -2.55%
21. CCOC(=O)c1cc2cc([N+](=O)[O-])ccc2[nH]1  0%
22. O=C1Nc2cc([N+](=O)[O-])c(Br)cc2C1=O  0.7%
23. Cc1cc(-n2cnc3c(Cl)ncnc32)ccc1N  0.95%
24. Cc1ccc(NC(=O)C(=O)CC(=O)c2c(C)n([O-])c3ccccc3[n+]2=O)cc1C  1.25%
25. O=C(OC1CCCC1)C1(O)CCCCC1  3.8%
26. Cc1cccc(C2=NC(=C3CCCCC3)C(=O)O2)c1  5.8%
27. COc1cc2c(cc1OC)C(c1ccccc1)OCC2 (centres undefined)  6.8%
28. COc1ccc(/C=C2/SC(=Nc3ccccc3)N(NC(=O)Cc3ccccc3)C2=O)c(OC)c1  7.45%
29. Cc1ccccc1C(=O)NNC(=O)c1cccc2ccccc12  7.9%
30. C/C(N=NC(=S)N1CCCC1)=C1\C=CC=CN1O  15.4%
31. CCC(c1ccc(Cl)cc1)N(CC)c1ccccn1 (centres undefined)  16.6%
32. COC(=O)c1cc(-c2cccc3ccccc23)[nH]c(=O)c1C#N  17.6%
33. Brc1ccc2oc3ccccc3c2c1  18.4%
34. COc1ccc([N+](=O)[O-])c2c(C)cc(=O)[nH]c12  21.9%
35. CCOC(=O)c1c(C(F)(F)F)oc2c1ccc1nc3nonc3nc12  23.1%
36. C1CCC(C(CCCCC(C2CCCCC2)C2CCCCC2)C2CCCCC2)CC1  27.2%
37. COc1ccc(-n2c(=O)c(N=Nc3ccccc3)c(O)n(-c3ccccc3OC)c2=S)cc1  40.5%
38. O=C(Nc1cccc2ccccc12)c1ccc(Cl)c(Cl)c1  52.8%
39. COC(=O)c1ccc(CSc2ccc(N)cc2)cc1  60.6%

In the case of O=C1C(Cl)=C(N(C(=O)c2ccccc2)C(=O)c2ccccc2)C(=O)c2ccccc21, the growth inhibition is reported as 83.2% (active).
